Rows were chosen to be rich in hits. Some 19% of all compounds tested hit in one or more screens of this group.
ELG1 repair inh: inhibitors of ELG1-dependent DNA repair in HEK293T cells | HEK293T ELG1-luciferase reporter, luminescence, 16 h; DNA damage induced by 5-fluorouridine | actives 2.3% (n = 330,000) | AID 504467 | Potency, µM (highest dose often 46.1 µM), for inactives: at the top dose activity change, negative = inhibition, most hits filed as inhibitors; note: potency is the fitted concentration of half-maximal effect; nearly all actives have a fitted effect of over 55% in size
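Luminescence from the luciferase reporter, measured 30 min after ONE-Glo reagent at room temperature, was the read-out. Beforehand, 2,000 cells per well were exposed for 16 hr at 37 °C to 5-fluorouridine together with compound or vehicle.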
DT40 TDP1 no CPT: qHTS for Inhibitors of human tyrosyl-DNA phosphodiesterase 1 (TDP1): qHTS in cells in absence of CPT; DT40 Tdp1-/- hTDP1 cells, no CPT, ATP luminescence, 48 h; Potency, µM (titrated, usually from 46.2 µM), without a hit: at the highest dose activity change, negative = growth inhibition, most hits filed as inhibitors; actives 15% (n = 420,000); AID 686978, 2013; note: potency is the fitted concentration of half-maximal effect; nearly all actives have a fitted effect of over 55% in size
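Stably hTDP1-transfected Tdp1-null chicken DT40 cells were treated with library compounds minus camptothecin and grown for at least 48 hr at 37 °C, after which cellular ATP was quantified by luminescence.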
TDP1 inh: inhibitors of human tyrosyl-DNA phosphodiesterase TDP1. Potency, µM (doses to about 130 µM), for inactives: at the highest dose activity change, negative = inhibition, usual class: inhibitors. AID 485290. recombinant TDP1, AlphaScreen DNA substrate cleavage. Q9NUW8. actives 0.28% (n = 350,000); note: potency is the fitted concentration of half-maximal effect; nearly all actives have a fitted effect of over 40% in size
Target sequence (Q9NUW8 whole entry, looked up): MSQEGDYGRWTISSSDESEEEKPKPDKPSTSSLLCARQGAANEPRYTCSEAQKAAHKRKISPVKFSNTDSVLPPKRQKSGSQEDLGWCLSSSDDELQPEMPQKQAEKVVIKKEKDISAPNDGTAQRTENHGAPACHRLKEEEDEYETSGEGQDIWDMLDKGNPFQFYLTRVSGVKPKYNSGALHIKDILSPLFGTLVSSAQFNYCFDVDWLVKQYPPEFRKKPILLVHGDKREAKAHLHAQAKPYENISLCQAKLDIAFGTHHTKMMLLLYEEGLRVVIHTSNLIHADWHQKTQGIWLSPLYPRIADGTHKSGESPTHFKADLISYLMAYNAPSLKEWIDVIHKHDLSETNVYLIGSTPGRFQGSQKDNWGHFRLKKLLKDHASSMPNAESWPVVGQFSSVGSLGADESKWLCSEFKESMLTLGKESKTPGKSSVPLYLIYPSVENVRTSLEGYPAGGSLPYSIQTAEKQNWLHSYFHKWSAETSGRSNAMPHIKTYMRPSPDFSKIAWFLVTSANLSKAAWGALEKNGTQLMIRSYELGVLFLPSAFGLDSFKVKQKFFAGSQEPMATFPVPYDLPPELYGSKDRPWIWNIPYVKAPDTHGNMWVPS
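Compounds were preincubated with Tdp1 (1 nM final) for 15 min at room temperature before substrate (15 nM final) started a 5 min reaction; beads (10 ug/ml final) were then added for 10 min before AlphaScreen detection.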
Giardia kill: Giardia lamblia killing; Giardia lamblia trophozoite viability; activity change, % at 7.66 µM, hits read low; actives 0.15% (n = 340,000); in the data active = activity change below about -80%; inconclusive = between about -30% and that limit;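 note: parasites exposed to compound for two days anaerobically before the ATP read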
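Trophozoite viability was measured as ATP-dependent luminescence, read 15-30 min after reagent addition. Before that, parasites at 100 cells/well were exposed to compounds for 48 h, anaerobically, at 37 deg C.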
IL1B secr inh: blocks inflammasome-driven IL-1 beta release. AID 743279. actives 4.7% (n = 360,000). THP-1 LPS/ATP IL-1B secretion, AlphaLISA, 16 h; hits give low values. activity change, % at 57.5 µM; in the data active = activity change below about -50%; inconclusive = mostly about -30% to -49%
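Secreted IL-1B measured by AlphaLISA bead assay after 16 h compound exposure of THP-1 cells; compounds (final up to 57.5 uM) added 1 h before LPS (250 ng/mL) and ATP (1.25 mM) stimulation; lower signal means less secretion.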
DT40 TDP1 CPT: growth inhibition of DT40 Tdp1-/-;hTDP1 cells with camptothecin (screen for TDP1 inhibitors) | actives 12% (n = 420,000) | AID 686979 | chicken DT40 Tdp1-/-;hTDP1 cells + 20 nM CPT, ATP luminescence, 48 h | Potency, µM (highest dose often 46.2 µM), inactives show at the highest dose activity change, negative = growth inhibition, hits mostly inhibitors; note: potency is the fitted concentration of half-maximal effect; nearly all actives have a fitted effect of over 55% in size
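Chicken DT40 Tdp1-/- cells stably complemented with human TDP1 were seeded at 400 cells/well in medium containing 20 nM camptothecin, exposed to pin-transferred compounds, and grown at 37 °C for at least 48 hr. Viability was read as ATP luminescence.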
Numbers without * were called inactive; u = inconclusive; x = no result shown; [ ] = remark or other dose. Unless noted, calls come from the whole dose curve; as a rule, active = well fitted curve in the direction sought with a large enough effect; inconclusive = small, poorly fitted or top-dose-only effect, or another doubt; inactive = no such curve, though single readings can be large; an effect the other way counts as inactive or inconclusive. % is set by controls: 0 for no effect and ±100 for the full control effect.

SMILES	ELG1 repair inh	DT40 TDP1 no CPT	TDP1 inh	Giardia kill	IL1B secr inh	DT40 TDP1 CPT
Cc1ccnc2nc(C(=O)OCC(=O)NC3CCCC(C)C3C)nn12 (stereo not given)	8%	1.5µM*	0%	65	-8	-20%
Cc1cccc(/C=C(\c2nc3ccccc3[nH]2)S(=O)(=O)c2ccccc2)c1	12µM*	2.6µM*	-2%	-27	-110*	4.1µM*
CCN(c1ccccc1)c1ncnc2c1cnn2-c1ccc(C)cc1C	x	9.2µM*	-3%	x	x	9.2µM*
CCC(=O)Nc1ccccc1-c1nc2ccccc2n(CC(=O)c2ccc(Cl)cc2)c1=O	x	u	-11%	x	x	u
CC(=O)c1c(O)cc(O)cc1CC(=O)O	2%	5%	-5%	-6	-1	8%
CCC(C(=O)Nc1ccc(C)c(Cl)c1)n1c(=O)c(-c2ccccc2NC(C)=O)nc2ccccc21 (stereo not given)	x	13µM*	6%	x	x	21µM*
COCCn1c(SCC(=O)Nc2ccccc2OC)nc2ccccc21	4%	-15%	-1%	-1	2	19%
CC(C)c1c(C(=O)N/N=C/c2ccc3c(c2)OCO3)nnn1-c1nonc1N	-13%	15%	1%	-5	-10	-1%
Cc1ccc(NC(=O)/C=C/c2cccs2)c([N+](=O)[O-])c1	u	23µM*	2%	5	-17	13µM*
Cc1ccc(Cn2ncc3c(NN)ncnc32)cc1	u	u	x	-17	0	u
Fc1ccc(N2CCN(C3=Nc4cccc5cccc3c45)CC2)cc1	u	16µM*	6%	-16	-52*	26µM*
O=C(C[n+]1ccccc1)c1cccc([N+](=O)[O-])c1	x	-3%	x	x	x	-8%
Cc1ccccc1S(=O)Cc1ccc(C(=O)NCc2ccccc2Cl)o1 (stereo not given)	x	u	-5%	x	x	21µM*
COc1cc(NS(=O)(=O)c2ccc3c(c2)CCN3S(C)(=O)=O)cc(OC)c1	x	5.2µM*	5%	x	x	18µM*
CN(C)c1ccc(CNC(=O)c2ccc3c(c2)N(C)C(=O)C2CCCCN32)cc1 (stereo not given)	x	u	5%	x	x	18µM*
CCC(Sc1nc2ccccc2c2nc(CCc3c(C)n[nH]c3C)nn12)C(=O)Nc1ccc(F)cc1 (stereo not given)	x	-14%	2%	x	x	u
CC(=O)N1c2ccc(S(=O)(=O)N3CCN(c4cccc(Cl)c4)CC3)cc2CC1C (stereo not given)	x	u	0%	x	x	u
CCc1ccc(CN(C)C(=O)CCc2nc3ccccc3n(-c3ccc(OC)cc3)c2=O)cc1	-26%	21µM*	6%	-5	-56*	16µM*
CCCCc1ccc(NC(=O)Cn2nnc3sc4c(c3c2=O)CCC(C)C4)cc1 (stereo not given)	x	u	-1%	x	x	u
O=c1c2ccccc2nc(-c2ccc(Br)cc2)n1Cc1ccccc1	10%	23µM*	1%	3	17	8.2µM*
CC1(C)Cc2c(cnn2-c2ccccc2)C(=O)/C1=N\NC(=O)c1ccncc1	x	u	x	15	15	18µM*
CC1(C)CC(=O)C2=C(C1)N1C(=C(C#N)C2c2ccccc2Cl)N=C(N)c2ccccc21 (stereo not given)	-15%	u	5%	-15	-8	u
CC1O[C@@H](O[C@@H]2C(O)C[C@H](O[C@@H]3C(O)C[C@@H](OC4CC[C@@]5(C)C6CC(O)[C@@]7(C)C(C8=CC(=O)OC8)CC[C@@]7(O)C6CC[C@@H]5C4)OC3C)OC2C)CC(O)[C@H]1O (stereo not given in full)	x	1.8µM*	-7%[56.1 µM]	x	x	3.3µM*
O=C1c2ccccc2C(=O)C1c1ccncc1	u	23µM*	-1%	u	-21	u
Cc1cccc(OCC(=O)Nc2ccc3c(c2)nc2n3CCOC2)c1	24%	-11%	2%	-1	u	-9%
SMILES	ELG1 repair inh	DT40 TDP1 no CPT	TDP1 inh	Giardia kill	IL1B secr inh	DT40 TDP1 CPT
CCCCn1c(CN(C)Cc2ccccc2)nc2c1c(=O)n(C)c(=O)n2C	u	4.1µM*	-3%	2	-13	6.5µM*
C=C[C@H](CC(C)C)N(Cc1ccccc1)S(=O)(=O)N(Cc1ccccc1)[C@@H](C=C)CC(C)C	16%	15µM*	-4%	-16	12	13µM*
CCN1CCCC1CNCc1cc2c(OC)c(OC)c(OC)cc2nc1N(C)C (stereo not given)	x	-11%	x	x	x	-7%[9.04 µM]
CCOC(=O)C(=O)N1CCC(C(=O)OCC)CC1	16%	-5%	3%	9	x	26%
Cc1cccc(OCCCN2CCCCCC2)c1	6%	-6%	-10%	6	9	-6%
C[C@]12CCC(=O)C=C1CCC1C2CC[C@@]2(C)C1CCC21OCCO1 (stereo not given in full)	u	u	0%	-2	-5	u
O=[N+]([O-])c1ccc(S(=O)(=O)Nc2ccc(-c3csc(-c4ccccc4)n3)cc2)cc1	u	x	9%	x	x	x
COc1ccccc1N(C)S(=O)(=O)c1ccc(C(=O)NC(C)(C)C)cc1	u	-6%	-2%	6	4	-23%
